# YB-1 expression: inhibitors of YB-1 gene expression, primary screen, cell-based, fluorescence | U2OS, qRT-PCR YB-1 vs CDIP delta delta Cp, 16 h; active compounds read high; zero = DMSO, each unit about twofold | delta delta Cp (YB-1 minus CDIP) (no concentration beside the values) | actives 0.37% (n = 30,000);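 active = delta delta Cp rounded down to an integer at or above 3, about 3 SD of DMSO wells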;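 note: higher means less YB-1 transcript or more CDIP transcript relative to DMSO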
# U2OS ROS induce: ROS inducers in U2OS cancer cells, primary screen, cell-based, H2DCF-DA fluorescence | U2OS ROS induction | ROS induction (% of piperlongumine), % at 10 µM | actives 2% (n = 46,000); in the data active = ROS induction above about 79%, passing the limit was not always enough;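 note: 0% = DMSO vehicle median and 100% = reference compound median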
# PD-1 reverse act: activators reversing PD-1 mediated T-cell inhibition, primary screen, luminescence, primary human CD4 T cells, PD-L1 beads. CellTiter-Glo 96 h. activation, % (no concentration beside the values). 29,000 tested, under 10 active; call rule not given here;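 note: 0% = median vehicle wells and 100% = positive control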
# * = called active by the depositor; . = no result shown. Sampled rows, rich in hits. Any-hit rate of the full collection: about 2.1%.
SMILES,YB-1 expression,U2OS ROS induce,PD-1 reverse act
COc1ccc(NC(=O)Nc2cccc3c2O[C@H](CN(C)Cc2ccc(Oc4ccccc4)cc2)[C@H](C)CN([C@@H](C)CO)C3=O)cc1,0.13,89*,-4
COc1ccc(-c2nc3ccccc3s2)cc1,-0.054,-5,0
Cc1nn(CC(=O)Nc2ccc(F)cc2)c(C)c1[N+](=O)[O-],.,4,1
Cc1ccc(S(=O)(=O)N(C)C[C@H]2Oc3ccc(NC(=O)Nc4ccccc4)cc3CC(=O)N([C@@H](C)CO)C[C@@H]2C)cc1,-0.33,123*,-2
C[C@@H]1CC[C@]2(C(=O)OC3OC(CO)C(OC4OC(CO)C(O)C(O)C4O)C(O)C3O)CC[C@]3(C)C(=CCC4[C@@]5(C)CC[C@H](O)[C@](C)(C(=O)O)C5CC[C@]43C)C2[C@]1(C)O (some centres undefined),0.32,-7,1
CCC(Sc1nnc(C)s1)C(=O)Nc1ccc(Cl)cc1 (centres undefined),.,23,0
C[C@@H]1CN([C@@H](C)CO)C(=O)c2cccc(NC(=O)Nc3ccccc3)c2O[C@H]1CN(C)S(C)(=O)=O,0.26,91*,0
C=C1[C@H](OC(=O)C(C)CC)[C@@H](OC(=O)C(C)C)[C@@H](O)C(C)(C)/C=C\[C@H](C)C(=O)[C@@]2(O)C[C@H](C)[C@H](O)[C@@H]2[C@H]1OC(=O)C(C)CC (some centres undefined),0.58,0,56*
COC(=O)CCCCCCC(=O)N/N=C/c1ccc(F)cc1,0.096,16,.
Cc1ccccc1OCC(=O)Nc1cccc(NC(=O)C(C)C)c1,.,6,1
Cc1ccc(-n2c(SCC(N)=O)nnc2-c2cccs2)cc1,.,11,1
Cc1noc(C)c1NC(=O)Nc1cccc2c1O[C@@H](CN(C)S(=O)(=O)c1cccs1)[C@@H](C)CN([C@@H](C)CO)C2=O,0.11,-6,0
CCN1CCN(C(=O)CSc2nc(-c3ccc(OC)c(OC)c3)cc(C(F)(F)F)n2)CC1,.,0,-2
Cc1cc(=O)oc(C)c1C(=O)Nc1ccccc1C(=O)N1CCCCC1,.,-3,.
CS(=O)(=O)N(CC(=O)NC1CC2CCC1C2)c1cc(Cl)cc(Cl)c1 (centres undefined),.,3,-3
COC(=O)CCCCCCC(=O)N/N=C/c1ccco1,0.35,9,.
Cc1ccc(-n2c(=O)c(C#N)cc3c(=O)n4ccccc4nc32)cc1,.,-1,.
Cc1cc(C(=O)Nc2cccc3c2O[C@H](CN(C)Cc2ccc(-c4ccccc4)cc2)[C@H](C)CN([C@@H](C)CO)C3=O)n(C)n1,-0.41,19,0
C[C@H]1CN([C@@H](C)CO)C(=O)Cc2cc(NS(=O)(=O)c3ccc(F)cc3)ccc2O[C@@H]1CN(C)Cc1ccc(C(F)(F)F)cc1,0.00088,146*,.
[N-]=[N+]=NCc1ccccc1C[C@@]1(C(=O)NCc2ccccc2)N=C(c2ccc(OCCCO)cc2)O[C@@H]1c1ccccc1,0.81,118*,.
C[C@H](CO)N1C[C@H](C)[C@@H](CN(C)Cc2ccc(C(F)(F)F)cc2)Oc2c(NC(=O)Nc3ccc4c(c3)OCO4)cccc2C1=O,-0.37,92*,-3
COc1ccc(NC(=O)Nc2ccc3c(c2)C(=O)N([C@H](C)CO)C[C@H](C)[C@H](CN(C)S(=O)(=O)c2ccc(F)cc2)O3)cc1,10*,56,-1
C=C1C(=O)O[C@@H]2C3O[C@]3(C)CC/C=C(/C)CC[C@@H]12 (some centres undefined),-0.016,92*,.
CC1=C(C(=O)Nc2ccccc2Cl)C(c2cc(Br)ccc2OCC(N)=O)NC(=S)N1 (centres undefined),.,7,-3
C[C@H]1CN([C@@H](C)CO)C(=O)c2cc(NC(=O)NC3CCCCC3)ccc2O[C@@H]1CN(C)Cc1ccc(-c2ccccc2)cc1,-0.71,137*,-1
SMILES,YB-1 expression,U2OS ROS induce,PD-1 reverse act
O=C1O[C@@H](c2ccccc2)[C@@H](c2ccccc2)N2[C@@H](c3ccc(OCCO)cc3)[C@]3(C(=O)Nc4ccccc43)[C@@H](C(=O)N3CCN(c4ncccn4)CC3)[C@H]12,-0.19,97*,.
C=C1C(=O)O[C@@H]2[C@H]3O[C@]3(C)CCC=C(C)CC[C@@H]12,-0.063,101*,-59
CCOC(=O)CSc1ncc(-c2ccccc2)nn1,.,-4,1
C=CCNC(=O)[C@H]1[C@@H]2C(=O)O[C@@H](c3ccccc3)[C@@H](c3ccccc3)N2[C@@H](c2ccccc2OCCO)[C@]12C(=O)N(C(=O)OCCOC)c1ccc(C#CCC(C(=O)OC)C(=O)OC)cc12,0.044,179*,.
COc1ccc(C2=NN(S(C)(=O)=O)C(c3ccccc3OC)C2)cc1 (centres undefined),0.45,164*,1
N#Cc1ccc(C#N)c(-c2ccccc2)c1,0.32,16,0
COc1ccc(S(=O)(=O)N(C)CC(=O)Nc2cccc(C(F)(F)F)c2)cc1,.,8,0
O=c1c(-c2ccc(O)cc2)coc2cc(OC3OC(CO)C(O)C(O)C3O)cc(O)c12 (centres undefined),-0.35,-12,4
C[C@@H]1CN([C@H](C)CO)C(=O)c2cccc(N(C)C)c2O[C@H]1CN(C)Cc1ccc2c(c1)OCO2,0.24,-4,.
C=C(C)C(=O)O[C@H]1CC(=C)C2C[C@H](O)[C@](O)(CO)C2[C@H]2OC(=O)C(=C)[C@H]12 (some centres undefined),0.43,186*,-13
C=C1C(=O)O[C@H]2C1[C@H](OC(=O)/C(=C/CO)COC(=O)/C(C)=C/CO)CC(=C)[C@@H]1CC(=O)[C@@H](C)[C@@H]12 (some centres undefined),-0.29,87*,-6
COc1ccc(NC(=O)CSc2nc(C)cc(=O)[nH]2)cc1,.,5,0
COc1ccc(-n2nnc3c(SCC(=O)N4CCc5ccccc54)ncnc32)cc1,.,-5,.
CC(=O)NCCCN(CCCCN(CCCNC(=O)/C=C/c1ccc(O)cc1)C(C)=O)C(=O)/C=C/c1ccc(O)cc1,0.066,2,2
Cc1cccc(-c2nc3ccccc3n2CCC(C)C)c1,.,22,.
C=CC1(C)C[C@H](OC(=O)C(C)CO)[C@H]2C(=C)C(=O)O[C@@H]2C1C(=C)CO (some centres undefined),-0.11,134*,-8
Cc1ccccc1NC(=O)c1cnn2c(C(F)(F)F)cc(-c3ccco3)nc12,0.15,7,2
C[C@@H]1CN([C@@H](C)CO)C(=O)c2cccc(NS(=O)(=O)c3cn(C)cn3)c2O[C@@H]1CN(C)Cc1ccc2c(c1)OCO2,0.2,-8,2
O=C(c1cn(-c2ccccc2)nc1-c1cc2ccccc2oc1=O)n1nnc2ccccc21,.,9,-2
OCCSc1nnc(-c2ccccc2O)n1-c1ccccc1,.,-12,0
C[C@@H]1CN([C@@H](C)CO)C(=O)Cc2cc(NC(=O)CCCN(C)C)ccc2O[C@@H]1CN(C)S(=O)(=O)c1cccs1,-1.3,-16,.
Cc1noc(C)c1NC(=O)N(C)C[C@H]1Oc2ccc(NC(=O)Cc3cn(C)c4ccccc34)cc2C(=O)N([C@H](C)CO)C[C@H]1C,0.1,6,1

# Assay outcomes deposited in PubChem BioAssay by Broad Institute.
